# Cruzain inh noDet – inhibitors of Trypanosoma cruzi cruzain without detergent | 200,000 compounds, 2.3% hits | AID 1476 | purified cruzain, Z-FR-AMC fluorescence, no detergent | P25779 | Potency, µM, for the others: max response, negative = inhibition, actives largely listed as inhibitors;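 further: plate controls were enzyme without inhibitor for no effect and buffer without enzyme for full effect; nearly all actives have a fitted effect of over 40% in size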
# Target sequence (P25779 123-467 limits assumed): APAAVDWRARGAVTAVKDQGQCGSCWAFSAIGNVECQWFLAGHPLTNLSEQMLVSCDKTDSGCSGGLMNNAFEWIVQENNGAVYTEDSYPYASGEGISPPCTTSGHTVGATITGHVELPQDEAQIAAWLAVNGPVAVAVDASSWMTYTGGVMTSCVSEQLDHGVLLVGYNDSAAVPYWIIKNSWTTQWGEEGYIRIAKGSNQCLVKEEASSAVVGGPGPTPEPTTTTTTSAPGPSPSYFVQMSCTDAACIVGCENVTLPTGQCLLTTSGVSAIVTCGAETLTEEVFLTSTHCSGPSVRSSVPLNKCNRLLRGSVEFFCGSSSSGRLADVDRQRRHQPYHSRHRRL
#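 Detergent-free condition (0.00005% Triton X-100) in acetate buffer pH 5.5 with DTT. 1.5 nM enzyme and compound were pre-mixed 15 min, then 2 uM Z-FR-AMC substrate added; reaction progress from fluorescence change between first and third reads (60 s).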
# Cruzain Triton – inhibitors of Trypanosoma cruzi cruzain with detergent; AID 1478; purified cruzain, Z-FR-AMC fluorescence, 0.01% Triton; Potency, µM, inactives show max response, negative = inhibition, usual class: inhibitors; 200,000 compounds, 0.43% hits;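 further: plate controls were neutral wells for no effect and buffer without enzyme for full effect; nearly all actives have a fitted effect of over 40% in size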
#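 Z-FR-AMC hydrolysis (2 uM substrate) by cruzain (1.5 nM) monitored kinetically at ex 360/em 450 nm after 15 min room-temperature compound exposure; 0.01% Triton X-100, pH 5.5, 5 mM DTT.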
# An asterisk follows results filed as active; ? = inconclusive; ! = a repeat was not active. Sampled rows, rich in hits. Any-hit rate of the full collection: about 2.4%. The call rests on the fitted dose curve; in most records, active means well fitted curve in the direction sought with a large enough effect; inconclusive means small, poorly fitted or top-dose-only effect, or another doubt; inactive means no such curve, though single readings can be large; an effect the other way counts as inactive or inconclusive. Potency means the concentration at half of the fitted maximal effect.
SMILES,Cruzain inh noDet,Cruzain Triton
c1ccc(C2CC(c3ccccc3)n3c(nc4ccccc43)N2)cc1 (stereo not given),13µM*,1%
CCOc1ccc(N(C)S(=O)(=O)c2ccc3c(c2)CCCN3C(C)=O)cc1,22%,-1%
CCCCCC(C)N (stereo not given),-4%,-1%
Cc1cc(NC(=O)CN(c2cccc(C)c2C)S(=O)(=O)c2ccccc2)ccc1Br,6.3µM*,-3%
CC=C(Cl)Cl,-1%,5%
COc1ccc(C)cc1-n1nnnc1SCC(=O)c1ccc2c(c1)OCCO2,25µM*,0%
COc1ccc(CNC(=O)Cc2c(C)c3ccc(O)cc3oc2=O)cc1,25µM*,-23%
O=C(Nc1ccc(O)c(-c2nc3ccccc3s2)c1)c1cc(=O)c2ccccc2o1,?,-14%
N#CC1=C(N)Nc2nc3ccccc3n2C1c1ccc(Cl)cc1 (stereo not given),32µM*,-1%
O=C(O)c1ccccc1NCn1c(=S)sc2ccccc21,4%,13%
CCOc1cc(CNC(=O)CN2CCSc3ccccc32)cc(OCC)c1OCC,?,-8%
Cc1cc2oc(=O)cc(C)c2c2occ(-c3ccc(Cl)cc3)c12,-10%,-2%
CNC(=S)N/N=C/c1ccccc1Cl,-9%,-5%
Cc1ccccc1NC(=O)CSc1nc(-c2ccco2)nc2cc(=O)[nH]n12,15%,-5%
CCc1ccccc1NC(=O)Cn1c(SCc2ccc(F)cc2)nc2ccncc21,-8%,-24%
CCOc1ccc(S(=O)(=O)c2c(C(=O)c3ccc(C)cc3)cnc3cc4c(cc23)OCCO4)cc1,6.3µM*,-5%
COc1ccc(Nc2cc(C(=O)NCCCN(C)Cc3ccccc3)c3ccccc3n2)cc1OC,-12%,-8%
COC(=O)[C@]1(C)CCC(c2ccc(C)cc2)=C(CC(=O)O)C1,15%,-1%
Cc1ccccc1CNC(=O)CCC(=O)N1CC2CCCN2c2ccccc21 (stereo not given),-12%,-5%
COC(=O)CSc1nc2ccccc2o1,-1%,8%
O=C(Nc1nc(-c2ccccc2)cs1)c1cccc([N+](=O)[O-])c1,?,-3%
COc1cc2nc(SCC(=O)Nc3cccc(C)c3)n3nc(CCn4c(C)nc5ccccc54)nc3c2cc1OC,-29%,-3%
O=C(Nc1nc(-c2ccc(S(=O)(=O)N3CCOCC3)cc2)cs1)c1ccccc1,-15%,-6%
CCOCCCn1c(SCC(=O)NCc2ccco2)nc2c(sc3ccccc32)c1=O,-4%,-3%
O=C(C/C=N/OCc1ccc(Cl)cc1)c1cnc(-c2ccccc2)s1,-30%,-4%
SMILES,Cruzain inh noDet,Cruzain Triton
CCCCCCOC(=O)C(C#N)c1nc2ccccc2nc1N1CCN(C)CC1 (stereo not given),4%,-2%
Cc1ccc(C(=O)COC(=O)CNC(=O)C(c2ccccc2)c2ccccc2)cc1[N+](=O)[O-],-25%,-27%
C=C(C(=O)OCC)C(=O)c1ccccc1,-5%,-1%
O=C(O)C(Cc1ccccc1)N1C(=O)/C(=C/c2cccc3ccccc23)SC1=S (stereo not given),?,32µM*
CCOc1ccc(CCNC(=O)c2[nH]c3cc(OC)ccc3c2Sc2ccccc2)cc1OCC,-3%,-2%
O=C1[C@@H]2CSC(c3ccc(F)cc3)N2C(=O)N1c1ccc(Cl)cc1 (stereo not given in full),2%,-5%
Cn1c(=O)n(C)c2cc(/C=N/NC(=S)NCc3ccccc3)ccc21,?,11µM*
O=C(NCc1nc2ncc(Br)cc2[nH]1)c1ccccc1,-11%,-1%
COc1cccc(CCNC(=O)c2c(O)nc3cc(C)ccn3c2=O)c1,-3%,-1%
COc1ccc2c(c1)c1c(c(=O)n(-c3cccc(C)c3)c(=O)n1Cc1cccc(Cl)c1)n2C,-7%,-3%
Nc1ccc([N+](=O)[O-])c(N)c1,-14%,-4%
Cc1ccc(OCc2nnc(SCC(=O)Nc3nccs3)n2-c2ccccc2)cc1C,6%,3%
COC(=O)c1c(NC(=O)c2ccccc2N(C)S(=O)(=O)c2ccccc2)sc2c1CCCC2,25µM*,-7%
Cc1ccc(C)c(CN2C(=O)C(O)(c3c[nH]c4ccccc34)c3ccccc32)c1 (stereo not given),-1%,-11%
O=c1c2[nH]c3ccc(Cl)cc3c2ncn1CCN1CCCCC1,-12%,-5%
CC[C@@H](CO)NC(=O)[C@H]1C=C2c3cccc4c3c(cn4C)C[C@H]2N(C)C1,?,36%
CC1=CC(C)(C)Nc2ccccc21,16µM*!,0%
O=C(CSc1nc2c([nH]c3ccccc32)c(=O)n1-c1ccccc1)Nc1ccc2c(c1)OCCO2,25µM*,-5%
CSc1nncc(/C(C)=N\Nc2ccccc2)n1,6%,6%
CCn1c2ccccc2c2cc(N)ccc21,7.9µM*,-2%

# Screens: PubChem BioAssay, National Center for Advancing Translational Sciences (NCATS)
